From PubChem BioAssay AID1942 (Johns Hopkins Ion Channel Center, 2009)
The whole screen tested about 2,400 compounds, of which about 580 (24%) were called active. A selection follows. Unmarked numbers belong to inactive results.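 The calls were made as follows: active = activity change at or above the mean plus 3 SD of buffer wells without dofetilide, per plate; inactive = the rest.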

These compounds were tested against Potassium voltage-gated channel subfamily KQT member 2 (Rattus norvegicus) (UniProt O88943) (assay: rat KCNQ2 channel activation by compounds alone, confirmation, counter-screen for hERG block protector project, cell-based, CHO, FluxOR thallium flux (AID 1942;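 also: normalized value minus buffer-control mean plus three SD of buffer wells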)). Settings: CHO-KCNQ2 cells, FluxOR thallium flux fluorescence; at 10 µM; hits give high values.
Chain of Potassium voltage-gated channel subfamily KQT member 2 (Rattus norvegicus) (O88943 whole entry, looked up): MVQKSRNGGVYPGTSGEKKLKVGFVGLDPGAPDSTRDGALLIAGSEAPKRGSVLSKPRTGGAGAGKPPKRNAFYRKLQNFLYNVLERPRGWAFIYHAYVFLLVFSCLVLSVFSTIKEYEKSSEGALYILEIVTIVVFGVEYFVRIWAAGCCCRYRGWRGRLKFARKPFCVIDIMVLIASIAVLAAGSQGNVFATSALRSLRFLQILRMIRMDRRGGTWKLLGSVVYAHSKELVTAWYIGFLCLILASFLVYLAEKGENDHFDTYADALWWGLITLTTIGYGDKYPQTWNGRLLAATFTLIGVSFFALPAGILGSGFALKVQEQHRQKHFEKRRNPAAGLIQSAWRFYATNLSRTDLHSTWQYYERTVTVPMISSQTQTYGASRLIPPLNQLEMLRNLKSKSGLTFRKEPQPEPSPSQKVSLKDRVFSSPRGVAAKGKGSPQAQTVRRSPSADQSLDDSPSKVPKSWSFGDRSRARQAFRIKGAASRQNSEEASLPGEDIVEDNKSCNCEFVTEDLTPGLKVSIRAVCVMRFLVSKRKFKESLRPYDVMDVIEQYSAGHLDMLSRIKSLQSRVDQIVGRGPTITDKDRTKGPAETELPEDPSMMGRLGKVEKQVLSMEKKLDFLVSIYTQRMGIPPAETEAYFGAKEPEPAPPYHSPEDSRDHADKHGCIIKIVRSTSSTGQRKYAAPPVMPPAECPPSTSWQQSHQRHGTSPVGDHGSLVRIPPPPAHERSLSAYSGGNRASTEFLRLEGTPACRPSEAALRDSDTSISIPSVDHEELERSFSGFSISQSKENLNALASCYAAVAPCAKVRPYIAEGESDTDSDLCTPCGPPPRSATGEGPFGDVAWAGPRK
With `CC(C)(C)NC(=O)C(=O)NNC(=O)COc1ccccc1` the activity change, less the hit threshold was -16.3%. Work on `COc1ccc(NC(=O)COC(=O)c2c(C)noc2C)c(OC)c1` yielded an activity change, less the hit threshold of -8.1%. `Cc1ccc(C(=O)CC(=O)c2ccc(C)cc2O)cc1` gave an activity change, less the hit threshold of -9.3%. `O=C(c1csc(Nc2ccccc2Cl)n1)N1CCCC1` was tested, and the activity change, less the hit threshold was -14.5%. In the case of `COc1cccc(C(=O)NNC(=O)C(=O)Nc2ccc(OC)cc2OC)c1`, the activity change, less the hit threshold is reported as 29.6% (active). Work on `S=C(N/N=C/c1ccc(Cl)cc1)N1CCOCC1` yielded an activity change, less the hit threshold of -26.9%. `Cc1cc(OCc2ccc(C(=O)Nc3ccc(C(=O)O)cc3)o2)ccc1Cl` was tested, and the activity change, less the hit threshold was -15.9%. Work on `CSc1ccc(/C=N/NC(=O)c2cccs2)cc1` yielded an activity change, less the hit threshold of -22.9%. `Cc1ccc(-n2c(=O)c3cc4c(=O)n(-c5ccc(C)c(C)c5)c(=O)c4c(C(=O)c4ccc(C(=O)O)cc4)c3c2=O)cc1C` showed an activity change, less the hit threshold of -9.5%. Work on `COc1cccc(N=Nc2ccc(O)c3ncccc23)c1` yielded an activity change, less the hit threshold of -7.4%. Compound `CC(=O)Nc1ccccc1C(=O)C(=O)Nc1ccc(Cl)cc1` has an activity change, less the hit threshold of -18.3%. `CN(C(=O)c1cnccn1)c1nnc(-c2cnccn2)s1` gave an activity change, less the hit threshold of -25.3%. For `CSc1nc(-c2ccco2)cc(C(F)(F)F)c1C#N`, the activity change, less the hit threshold was -9.1%. In the case of `Cc1ccc(NC(=O)CCC(=O)OCC(F)(F)C(F)F)cc1`, the activity change, less the hit threshold is reported as -23%. Work on `COc1cc(S(=O)(=O)n2cnc(C)c2)ccc1Cl` yielded an activity change, less the hit threshold of -21.2%. In the case of `O=c1c2ccccc2[nH]c(=S)n1CCc1ccccc1`, the activity change, less the hit threshold is reported as 10.3% (active). With `Cc1[nH]n2c(=O)cc(C(C)C)nc2c1-c1ccccc1` the activity change, less the hit threshold was -3.3%. In the case of `Cc1ccc(-c2c(=O)n(O)c3ccccc3[n+]2[O-])cc1`, the activity change, less the hit threshold is reported as 59.1% (active). In the case of `CCOC(=O)C1=NN(C(=O)c2ccc(OC)cc2)C(O)(c2ccc(Cl)cc2)C1` (centres undefined), the activity change, less the hit threshold is reported as 71.1% (active). With `CCOC(=O)c1sc(NC(=S)NC(=O)c2cccc(OC)c2)nc1C` the activity change, less the hit threshold was 4.7% (active). `O=C(NNC(=O)c1ccc(Cl)cc1Cl)c1cnccn1` gave an activity change, less the hit threshold of -19.5%. For `Cc1[nH]n2c(=O)cc(C(C)(C)C)nc2c1-c1ccccc1`, the activity change, less the hit threshold was 14.6% (active). For `O=c1oc2cc(OCCO)ccc2c2c1CCCC2`, the activity change, less the hit threshold was -17.1%. For `CC(CCc1ccccc1)NC(=S)NC(=O)c1ccco1` (centres undefined), the activity change, less the hit threshold was 15.2% (active). With `CSc1nc(C)c(Cc2ccccc2)c(=O)[nH]1` the activity change, less the hit threshold was -18.7%. `Cc1ccc2c(CN3CCOCC3)cc(=O)oc2c1` showed an activity change, less the hit threshold of -5.1%. `COc1ccc(NC(=O)c2onc(C)c2Cl)cc1` was tested, and the activity change, less the hit threshold was -22.4%. In the case of `COc1cccc(/C=N/NC(=O)CSc2ccccc2C)c1O`, the activity change, less the hit threshold is reported as -2.9%. In the case of `COc1ccc(NC(=O)CCN2C(=O)C3C4C=CC(C4)C3C2=O)cc1` (centres undefined), the activity change, less the hit threshold is reported as -21.1%. Compound `CCCCCCc1cc2cc(-c3nnc(-c4ccccc4O)o3)c(=O)oc2cc1O` has an activity change, less the hit threshold of -7%. In the case of `O=c1c(-c2ccccc2)nc(-c2ccccc2)cn1O`, the activity change, less the hit threshold is reported as 65.1% (active). Compound `CS(=O)(=O)N1CCN(c2ccccc2NC(=O)Nc2cccc(Cl)c2)CC1` has an activity change, less the hit threshold of -24.2%. `COc1ccc(OCC(=O)NNC(=O)C(=O)Nc2ccc(C)cc2)cc1` gave an activity change, less the hit threshold of -23.7%. For `COc1ccc(C(=O)CC(=O)C(=O)Nc2ccccc2Cl)cc1`, the activity change, less the hit threshold was 44.4% (active). With `CC(/C=C1\SC(=S)N(c2ccc(C(=O)O)cc2)C1=O)=C\c1ccccc1` the activity change, less the hit threshold was -20.4%. `O=C(OCc1ccc(F)cc1)c1cc(S(=O)(=O)N2CCCCC2)ccc1N1CCOCC1` was tested, and the activity change, less the hit threshold was -12.7%. `CCSc1nnc(NC(=O)CC(C)C)s1` gave an activity change, less the hit threshold of -11.1%. For `O=C(O)c1ccc2c(c1)C(=O)N(c1cc([N+](=O)[O-])ccn1)C2=O`, the activity change, less the hit threshold was -1.1%. `CC1CCCC(C(=O)OCc2ccccc2)N1` (centres undefined) gave an activity change, less the hit threshold of -16.7%. With `O=C(COC(=O)C1C2CC3OC(=O)C1C3C2)Nc1ccc(Cl)cc1` (centres undefined) the activity change, less the hit threshold was -17.9%. In the case of `COc1ccccc1NC(=O)C(=O)NNC(=O)COc1ccc2ccccc2c1`, the activity change, less the hit threshold is reported as 93.1% (active). `COc1cc(/C=C/C(=O)O)ccc1OS(=O)(=O)c1cc(C)ccc1C` showed an activity change, less the hit threshold of -16.4%. Compound `O=C(Nc1ccccc1C(=O)O)c1cccc(NC(=O)c2ccco2)c1` has an activity change, less the hit threshold of -3.3%. `O=C(NC(=S)Nc1ccc(N2CCOCC2)c(Cl)c1)c1sc2ccccc2c1Cl` gave an activity change, less the hit threshold of -10.6%. In the case of `COc1ccc(C(=O)NC(=S)N2CCC(C)CC2)cc1`, the activity change, less the hit threshold is reported as -13.2%. In the case of `CCOC(=O)C1=NN(C(=O)c2cccc(Br)c2)C(O)(C(C)(C)C)C1` (centres undefined), the activity change, less the hit threshold is reported as 87.6% (active). For `O=C(Nc1ccccc1C(=O)O)c1cncc(Br)c1`, the activity change, less the hit threshold was -3%. Compound `CCn1cc(C(=O)NCCN(C)C)c(=O)c2cc(F)c(N3CCN(C)CC3)cc21` has an activity change, less the hit threshold of -23.9%. For `CCCOc1ccc(C(=O)NNC(=S)NC(=O)c2ccccc2)cc1`, the activity change, less the hit threshold was -24.3%. Work on `Cc1ccc(Cn2c(O)c(N=NC(=S)Nc3ccccc3F)c3ccccc32)cc1` yielded an activity change, less the hit threshold of -11.4%. Compound `C/C(=N\Nc1nc2ccccc2s1)c1cccs1` has an activity change, less the hit threshold of -9.9%. Compound `CO/N=C(\CCC(=O)O)c1cccs1` has an activity change, less the hit threshold of -9.3%. With `CCN(/N=C/c1ccc(Cl)cc1)c1cc(=O)n(C)c(=O)[nH]1` the activity change, less the hit threshold was -19%. For `COC(=O)c1ccc(NC(=S)NC(=O)c2c(-c3ccccc3)noc2C)cc1`, the activity change, less the hit threshold was -19.6%. With `CCOC(=O)Cc1csc(NC(=S)NC(=O)c2ccc(Cl)cc2)n1` the activity change, less the hit threshold was -7.1%. `COc1ccc(-c2cc(C(=O)N3CCCC3)no2)cc1OC` was tested, and the activity change, less the hit threshold was 2.6% (active). `S=c1nc(-c2ccccc2)c(-c2ccccc2)n[nH]1` gave an activity change, less the hit threshold of -18.5%. For `COc1ccc(C(=O)CNc2ccccc2C#N)cc1`, the activity change, less the hit threshold was -15%. `CC(C)(C)c1cc(-c2n[nH]c(=S)n2-c2ccccc2F)n[nH]1` was tested, and the activity change, less the hit threshold was 11.5% (active). For `Oc1c(N=NC(=S)Nc2ccccc2F)c2ccccc2n1Cc1ccc(F)cc1`, the activity change, less the hit threshold was 2.8% (active). `Cc1cc(=O)[nH]c(SCC(=O)NC2CCCCC2)n1` was tested, and the activity change, less the hit threshold was -14.4%. `CCOc1ccc(CCNC(=O)Nc2ccccc2C)cc1OCC` gave an activity change, less the hit threshold of -14.3%. `COC(=O)c1sc(NC(=S)NC(=O)c2ccccc2C)nc1C` was tested, and the activity change, less the hit threshold was 26.5% (active). Work on `CCCN(CC1CC1)C(=S)Nc1ccccc1F` yielded an activity change, less the hit threshold of -17.8%. Compound `OC(CNCC(c1ccc(Cl)cc1Cl)c1c[nH]c2ccccc12)c1ccccc1` (centres undefined) has an activity change, less the hit threshold of -43.4%. In the case of `C=CCn1c2ccccc2c(=O)c2cc(C#Cc3ccsc3)ccc21`, the activity change, less the hit threshold is reported as -16%. For `CC(=O)Nc1nc2c(F)cccc2s1`, the activity change, less the hit threshold was -18.4%. `Cc1cc(F)ccc1NC(=O)C1CCN(C(=O)Nc2ccccc2)CC1` was tested, and the activity change, less the hit threshold was -20.3%. In the case of `COc1ccc(CNC(=O)C2CCCN2)cc1OC` (centres undefined), the activity change, less the hit threshold is reported as -26.1%. For `COc1cc(Br)cc(C=Nc2cccc(C(F)(F)F)c2)c1O`, the activity change, less the hit threshold was 5.7% (active). In the case of `COc1ccc(-c2csc(NC(=S)NC(=O)c3cccs3)n2)cc1Br`, the activity change, less the hit threshold is reported as -20.8%. For `Cn1cc([N+](=O)[O-])c(C(=O)N/N=C\c2c[nH]c3ccccc23)n1`, the activity change, less the hit threshold was -15.5%. In the case of `Fc1ccccc1N1CCN(c2cnc3ccccc3n2)CC1`, the activity change, less the hit threshold is reported as -14.5%. In the case of `S=c1[nH]c2cc(-c3ccccc3)ccc2o1`, the activity change, less the hit threshold is reported as 86.2% (active). `CC(=O)C1=C(C)NC(=O)NC1/C=C/c1ccccc1` (centres undefined) showed an activity change, less the hit threshold of -23%. Work on `Cc1ccc(/C=N/NC(=O)c2cc(-c3ccncc3)nc3ccccc23)o1` yielded an activity change, less the hit threshold of -26.9%. With `O=C(NC(=S)Nc1ccccc1Br)c1ccco1` the activity change, less the hit threshold was 18.2% (active). For `Cn1c(=S)[nH]c2scc(-c3cccs3)c2c1=O`, the activity change, less the hit threshold was 70.4% (active). Compound `CCN1CCCC(CO)(Cc2ccccc2)C1` (centres undefined) has an activity change, less the hit threshold of -9.6%. In the case of `CCC(C)c1ccccc1NC(=S)NC(=O)c1ccco1` (centres undefined), the activity change, less the hit threshold is reported as 60.2% (active). Compound `COc1ccc(C(C(=O)NC(C)(C)C)N(C(=O)CCC(=O)Nc2cc(C)on2)c2cccc(F)c2)cc1` (centres undefined) has an activity change, less the hit threshold of -14.9%. With `Cc1cc([N+](=O)[O-])ccc1-c1ccc(C2Nc3ccccc3C(=O)N2O)o1` (centres undefined) the activity change, less the hit threshold was -3.8%. Compound `CN(CC(=O)Nc1ccc(Cl)cc1)C(=O)c1cccc(S(=O)(=O)NCc2ccccc2)c1` has an activity change, less the hit threshold of -17.3%. `O=C(NC(=S)NC1CCCc2ccccc21)c1ccco1` (centres undefined) was tested, and the activity change, less the hit threshold was 7% (active). With `Cc1ccc(N/C=C/C(=O)c2cccs2)cc1` the activity change, less the hit threshold was -18%. In the case of `N=C1S/C(=C\c2ccc(-c3cccc(Cl)c3)o2)C(=O)N1c1nccs1`, the activity change, less the hit threshold is reported as -9.5%. `CC1CN(S(=O)(=O)c2ccc(-c3nc4ccccc4s3)cc2)CC(C)O1` (centres undefined) gave an activity change, less the hit threshold of -3.8%. With `O=C(/C=C/c1ccccc1)c1cc(Br)ccc(=O)c1O` the activity change, less the hit threshold was 15% (active). In the case of `Cc1ccc(C)c(NC(=S)c2nc3ccccc3s2)c1`, the activity change, less the hit threshold is reported as -7.6%. For `CC(NC(=O)c1ccc(Br)cc1)c1ccc2c(c1)CCCC2` (centres undefined), the activity change, less the hit threshold was 33.3% (active). In the case of `Cc1ccc(CS(=O)(=O)c2ncc(Cl)c(C(=O)Nc3nnc(C)s3)n2)cc1`, the activity change, less the hit threshold is reported as -0.8%. With `Cc1cc2[nH]c(=O)c(=O)[nH]c2cc1S(=O)(=O)N1CCN(c2cccc(C)c2C)CC1` the activity change, less the hit threshold was -10.5%. `S=C(Nc1ccc(Cl)cc1)c1nc2ccccc2s1` was tested, and the activity change, less the hit threshold was 7.4% (active). With `COc1ccc(CCNC(=O)C2CCCN(S(C)(=O)=O)C2)cc1` (centres undefined) the activity change, less the hit threshold was -23.4%. `COC(=O)Cc1[nH]n(-c2nc3ccccc3s2)c(=O)c1C(C)=Nc1ccc(C)cc1` was tested, and the activity change, less the hit threshold was -15.8%. Compound `COc1cc(C2NC(=O)NC(C)=C2C(=O)OCC2CCCCC2)ccc1O` (centres undefined) has an activity change, less the hit threshold of -7.2%. In the case of `COC(=O)c1sccc1NC(=S)N1CCN(C)CC1`, the activity change, less the hit threshold is reported as -22.7%. Compound `CCC1CCCCN1C(=S)NC(=O)c1cccs1` (centres undefined) has an activity change, less the hit threshold of -4.1%. Compound `Cc1ccc(C2C(C#N)=C(N)OC3=C2C(=O)CC(C)(C)C3)s1` (centres undefined) has an activity change, less the hit threshold of -16.9%.
